The whole screen tested about 300,000 compounds, of which about 3,200 (1.1%) were called active. This excerpt belongs to a sample that is enriched for actives. Values without a mark were called inactive.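 How the source made its calls: active means inhibition above the campaign mean inhibition plus 3 SD (cut at about 35% in these data); inactive means the rest.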

We go through 61 molecules from PubChem BioAssay AID1974 (The Scripps Research Institute Molecular Screening Center, 2009).

The target of the assay is Glutathione S-transferase omega-1 (Homo sapiens) (UniProt P78417). Briefly: human GSTO1 enzyme inhibition – biochemical, fluorescence polarization, counter-screen for RBBP9 inhibitor project, primary screen (AID 1974).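 Further: 0% = GSTO1-1 with DMSO and 100% = wells lacking GSTO1-1 enzyme.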 Conditions: recombinant GSTO1, activity-based probe fluorescence polarization; at 5.96 µM; stronger effect = higher value. For orientation: Fluorescence polarisation rises when a labelled molecule tumbles more slowly, as on binding a larger partner.
Chain of Glutathione S-transferase omega-1 (Homo sapiens) (P78417 whole entry, looked up): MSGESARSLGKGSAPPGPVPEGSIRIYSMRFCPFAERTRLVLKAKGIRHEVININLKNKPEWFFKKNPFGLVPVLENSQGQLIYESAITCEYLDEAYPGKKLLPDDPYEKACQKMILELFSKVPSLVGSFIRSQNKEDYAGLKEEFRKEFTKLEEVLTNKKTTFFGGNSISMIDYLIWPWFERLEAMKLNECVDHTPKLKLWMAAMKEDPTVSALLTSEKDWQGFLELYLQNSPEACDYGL
On to `Fc1cccc(Cl)c1CSc1ccc(-c2ccco2)nn1`, for which the inhibition is 3.45%.

In the case of `CCCc1nc2ccccc2c(=O)n1NC(=O)c1c(O)c2ccccc2[nH]c1=O`, the inhibition is 5.47%.

Regarding `CCCn1c(C)cc(-c2csc(NC(=O)CCc3nc4ccccc4c(=O)[nH]3)n2)c1C`, the inhibition was -4.01%.

For the molecule `O=C(NCCN1CCOCC1)c1cc(-c2cccs2)nc2ccccc12`, the inhibition is -2.35%.

Take `CNC(=S)NNC(=O)c1oc2nc(-c3ccccc3)cc(-c3ccco3)c2c1N`: the inhibition is 3.57%.

On to `COC(=O)c1ccc2ccccc2c1OC1OC(CO)C(O)C(O)C1NC(C)=O` (stereo unspecified), for which the inhibition is 2.04%.

As for `CC(C)CC[n+]1ccn(C2=C([O-])c3ccccc3C(=O)/C2=N\S(=O)(=O)c2ccccc2)c1`, the inhibition was 70.8% (active).

Consider `Clc1ccc(C2=CSC3=Nc4cccc5cccc(c45)N23)cc1`, for which the inhibition was 58.2% (active).

Regarding `O=C(N/N=C/c1c[nH]c2ccccc12)c1cc2ccccc2o1`, the inhibition was -5.04%.

On to `O=C(Nc1cc(-c2ccccc2)nn1-c1ccccc1F)c1ccc([N+](=O)[O-])cc1`, for which the inhibition was -3.44%.

Turning to `Cc1ccc(C)c(OCC(=O)N2CCN(C(=O)c3ccco3)CC2)c1`, the inhibition was -2.08%.

On to `CC(C)(C)C(=O)OCc1nc(-c2ccc(O)c(O)c2)cs1`, for which the inhibition is 37.1% (active).

As for `COc1ccccc1CCC(=O)OCC(=O)N1CCN(S(=O)(=O)c2ccc(C)cc2C)CC1`, the inhibition was 8.7%.

For `Cc1ccc([C@@H]2CC=C(C(=O)O)[C@H](c3cccc(Cl)c3)N2S(=O)(=O)c2ccc(C)cc2)cc1`, the inhibition was -107%.

As to `Cn1c(-c2ccco2)nc2cc3ccccc3cc21`, the inhibition was 1.91%.

For `CCCc1nc2ccccc2c(=O)n1/N=C/c1ccc(O)c(O)c1`, the inhibition is 45.8% (active).

Consider `Cc1cc(N2CCN(S(=O)(=O)c3ccc(C)c(C)c3)CC2)c2ccccc2n1`, for which the inhibition is -2.63%.

As to `NC(=O)C1=C[C@@H](c2ccc3c(c2)OCO3)C[C@@H](OCCCCO)O1`, the inhibition was 14.6%.

Consider `COc1ccc(C(C(=O)NC2CCCCC2)N(C(=O)CCl)c2ccccc2Cl)cc1` (stereo unspecified), for which the inhibition was 38.1% (active).

As for `NC(=S)N/N=C/c1coc2cc(Cl)ccc2c1=O`, the inhibition was 0.72%.

In the case of `COc1cc(/C=N/NC(=O)c2cc(-c3ccccc3C)nc3ccccc23)cc(OC)c1O`, the inhibition is 3%.

As for `CCCC(=O)N1c2ccccc2NC2=C(C(=O)CCC2)C1c1ccc(F)cc1` (stereo unspecified), the inhibition is -0.62%.

Turning to `CN(C)CCc1c[nH]c2ccc(Cn3cncn3)cc12`, the inhibition is 4.56%.

As for `CN(C)CCn1c2c(c(SCC(=O)Nc3ccccc3C(F)(F)F)nc1=O)CCCC2`, the inhibition is -0.08%.

In the case of `COc1ccc(NS(=O)(=O)c2ccc(O)c(C(=O)OCC(=O)NC3CCCCC3)c2)cc1`, the inhibition is -9.76%.

With `COc1ccc(S(=O)(=O)N2CCOCC2)cc1NC(=O)COc1ccccc1`, the inhibition was 13.6%.

For the molecule `O=C(CCCn1c(SCC(=O)c2ccccc2)nc2ccccc2c1=O)NCC1CCCO1` (stereo unspecified), the inhibition is -0.93%.

`OCC[C@H]1C[C@@H](O)[C@H](O)[C@@]2(OCCc3ccccc32)O1`: the inhibition was 7.38%.

Take `Cc1cccc(C(C)C)c1NC(=O)COC(=O)C1CC(=O)N(Cc2ccccc2)C1` (stereo unspecified): the inhibition was 7.97%.

As for `CNC(C)C#Cc1ccc2sc3cc(OC)c(OC)cc3c(=O)c2c1` (stereo unspecified), the inhibition is 0.59%.

For the molecule `O=C(Nc1nc(-c2ccco2)c(-c2ccco2)s1)c1ccco1`, the inhibition was 28.3%.

For the molecule `Cc1ccc2nc(NC(=O)C3CSC4(C)CCC(=O)N34)sc2c1` (stereo unspecified), the inhibition is 1.93%.

As to `O=S(=O)(Nc1ccc(O)c2ccccc12)c1ccc(OC(F)(F)F)cc1`, the inhibition is 67.3% (active).

`Cc1cc(C)n2nc(C(=O)OC(C)C(=O)c3cc(C)c(C)cc3C)nc2n1` (stereo unspecified): the inhibition was 3.12%.

Consider `COC(C[C@@H](O)C[C@H](O)[C@H](C)OCc1ccccc1)OC`, for which the inhibition was 3.16%.

Regarding `Cc1c(C)n2c(SCC(=O)NC3CCCC3)nnc2[nH]c1=O`, the inhibition is 3.72%.

`Cc1cccc(C)c1NC(=O)CSc1ccc([N+](=O)[O-])cn1`: the inhibition was 5.11%.

With `Cc1csc(NC(=O)CSc2nc(=O)n(CCCN(C)C)c3c2CCC3)n1`, the inhibition was 10.8%.

Regarding `Cc1onc(C(=O)NN)c1-c1csc(COc2ccccc2)n1`, the inhibition was 10.4%.

Take `Cc1cccc(C)c1NC(=O)CNC(=O)c1c(C)nn(-c2ccccc2)c1C`: the inhibition is -1.44%.

For `Cc1ccccc1NC(=O)COc1cccc2c1CCNC2=O`, the inhibition was 0.64%.

As to `COc1ccc(C=Nc2cccc3ncccc23)cc1`, the inhibition is 6.91%.

Consider `O=[N+]([O-])c1ccc(N/N=C2/CCCCC2c2ccccn2)c([N+](=O)[O-])c1` (stereo unspecified), for which the inhibition was 27.8%.

As to `Cc1c(CC(=O)N2CCN(C(=O)C3COc4ccccc4O3)CC2)c(=O)oc2c(O)c(O)ccc12` (stereo unspecified), the inhibition is 45.1% (active).

In the case of `CCCCn1c(N)c(N(CC(C)C)C(=O)c2cnc(C)cn2)c(=O)[nH]c1=O`, the inhibition was -0.67%.

For the molecule `O=c1[nH]c2ccccc2n2c(-c3ccccc3)nnc12`, the inhibition is 69.1% (active).

Regarding `CC(=O)C12CC(C)=C(C)CC1CC1C3CCC4=CC(=O)CCC4(C)C3CCC12C` (stereo unspecified), the inhibition was 0%.

As for `CN(C)[C@@H]1C(=O)C(C(N)=O)=C(O)[C@@]2(O)C(=O)C3=C(O)c4c(O)ccc(Cl)c4[C@@H](O)[C@H]3C[C@@H]12`, the inhibition was 69.1% (active).

Consider `O=C(Nc1cc(N2CCOCC2)ncn1)NC1(C(F)(F)F)Oc2ccc(Cl)cc2O1` (stereo unspecified), for which the inhibition was 57.4% (active).

On to `CCOC(=O)c1c(C)oc2cc(Sc3ccccc3)c(O)c(O)c12`, for which the inhibition is 47.9% (active).

Turning to `COc1ccc(N(C(=O)c2cccnc2)S(=O)(=O)c2ccc3c(c2)n(C)c(=O)n3C)cc1`, the inhibition was 9.41%.

In the case of `O=C(CN1C(=O)C2C3CCC(C3)C2C1=O)Oc1ccc2ccccc2c1` (stereo unspecified), the inhibition was 12.6%.

Take `Cc1nn(-c2ccccc2)c(C)c1NC(=O)CCl`: the inhibition was 82.7% (active).

Regarding `COc1ccc(N=C(C)c2sc3ccccc3c2O)cc1`, the inhibition is 3.42%.

Take `CCOC(=O)c1cc(Sc2ccccc2N)cc(C(=O)OCC)n1`: the inhibition is 8.34%.

In the case of `CCCCC1=CC2=CC(=O)C(C)(OC(=O)CC)C(=O)C2=CN1CCCOC(C)C` (stereo unspecified), the inhibition is 19.3%.

`CCCCN(CCCC)CCC(O)c1cc2c(Cl)cc(Cl)cc2c2cc(C(F)(F)F)ccc12` (stereo unspecified): the inhibition was 7.04%.

As for `Cc1cc(Cl)c(S(=O)(=O)N(C)C)cc1OCC(N)=O`, the inhibition is -3.27%.

On to `Cc1nc2ccccc2c(=O)n1-c1ccc(NS(=O)(=O)c2ccc(F)cc2F)cc1`, for which the inhibition is -1.88%.

With `Cc1ccc([N+](=O)[O-])cc1S(=O)(=O)N1CCCN(C)CC1`, the inhibition was 2.63%.

Regarding `CN1C(=O)CC(c2ccccc2)C1=O` (stereo unspecified), the inhibition is 7.68%.

As a reminder, the inhibition is the change of the read-out against control, counted positive when it falls.
